Results filed as inconclusive are left out. Entries that show only a call come without a potency. Activity calls are given as the source filed them. The call rests on the fitted dose curve; in most records, active means well fitted curve in the direction sought with a large enough effect; inconclusive means small, poorly fitted or top-dose-only effect, or another doubt; inactive means no such curve, though single readings can be large; an effect the other way counts as inactive or inconclusive.
Tests used:
C33A = assay: Primary qHTS to identify gynecologic anti-cancer compounds using libraries of approved drugs and bioactive compounds (AID 1345084); conditions: Gynecologic cancer cell panel viability, ATPlite luminescence, 48 h; series mostly up to 57.5 µM; further: nearly all actives have a fitted effect of over 55% in size
Summary of the method: (§1)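 Cell viability after 48 h drug treatment, ATPlite luminescence readout; five doses.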

MCC-13 = assay: qHTS assay to identify novel small-molecules to repurpose for Merkel cell carcinoma treatment (AID 1296009); conditions: MCC and control cell lines, CellTiter-Glo viability, 72 h; series mostly up to 46 µM; further: nearly all actives have a fitted effect of over 60% in size
Summary of the method: (§2)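 Cell viability, measured as CellTiter-Glo luminescence, was normalized between DMSO and no-cell wells. The cells had been exposed to 8- or 11-point compound dilutions for 72 hr at 37 degree celsius.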

NIH3T3 = assay: as above; conditions: MCC and control cell lines, CellTiter-Glo viability, 72 h; at 44.8 µM (top of the series)
Summary of the method: as §2

CAOV3 = assay: Primary qHTS to identify gynecologic anti-cancer compounds using libraries of approved drugs and bioactive compounds (AID 1345084); conditions: Gynecologic cancer cell panel viability, ATPlite luminescence, 48 h; series mostly up to 57.5 µM; further: nearly all actives have a fitted effect of over 55% in size
Summary of the method: as §1

CASKI = assay: as above; conditions: Gynecologic cancer cell panel viability, ATPlite luminescence, 48 h; series mostly up to 57.5 µM
Summary of the method: as §1

MCC-26 = assay: qHTS assay to identify novel small-molecules to repurpose for Merkel cell carcinoma treatment (AID 1296009); conditions: MCC and control cell lines, CellTiter-Glo viability, 72 h; series mostly up to 46 µM; further: nearly all actives have a fitted effect of over 60% in size
Summary of the method: as §2

MKL-1 = assay: as above; conditions: MCC and control cell lines, CellTiter-Glo viability, 72 h; series mostly up to 46 µM
Summary of the method: as §2

MKL-2 = assay: as above; conditions: MCC and control cell lines, CellTiter-Glo viability, 72 h; series mostly up to 46 µM
Summary of the method: as §2

UISO = assay: as above; conditions: MCC and control cell lines, CellTiter-Glo viability, 72 h; series mostly up to 46 µM
Summary of the method: as §2

WaGa = assay: as above; conditions: MCC and control cell lines, CellTiter-Glo viability, 72 h; series mostly up to 46 µM
Summary of the method: as §2
Potency means the concentration at half of the fitted maximal effect.

CC[C@]12CCCN3CCc4c(n(c5ccccc45)C(=O)C1)[C@@H]32
Potency (C33A): inactive

CCOc1ccccc1C(N)=O
Potency (MCC-13): inactive | outcome (NIH3T3): inactive | Potency (C33A): inactive | Potency (CAOV3): inactive | Potency (CASKI): inactive

O=C(CCCN1CC=C(n2c(=O)[nH]c3ccccc32)CC1)c1ccc(F)cc1
Potency (MCC-26): inactive | Potency (MKL-1): inactive | Potency (MKL-2): inactive | Potency (UISO): 26.6 µM (active) | Potency (C33A): inactive | Potency (CASKI): inactive

CCN(CC)CCNc1ccc(CO)c2sc3ccccc3c(=O)c12
Potency (MCC-13): 26.6 µM (active) | Potency (MKL-1): 10.6 µM (active) | Potency (MKL-2): 3.35 µM (active) | Potency (UISO): 5.96 µM (active) | Potency (CAOV3): 22.4 µM (active)

O=c1[nH]c(=O)n([C@H]2C[C@H](O)[C@@H](CO)O2)cc1F
Potency (WaGa): 0.0335 µM (active) | Potency (CAOV3): 1.58 µM (active)

CC(=O)Nc1ccc(S(=O)(=O)Nc2ccc([N+](=O)[O-])cc2)cc1
Potency (MCC-13): inactive | Potency (MKL-1): inactive | Potency (MKL-2): inactive | Potency (UISO): inactive | Potency (C33A): inactive | Potency (CASKI): inactive

CCN(CC)CCNC(=O)COc1ccc(OC)cc1
Potency (MCC-13): inactive | Potency (MKL-1): inactive | Potency (MKL-2): inactive | Potency (UISO): inactive | Potency (WaGa): inactive | Potency (C33A): inactive | Potency (CASKI): inactive

Cc1cc2c(OCC(CNC(C)(C)C)OC(=O)c3ccccc3)cccc2[nH]1 (stereo not drawn)
Potency (MCC-13): inactive | Potency (MKL-1): inactive | Potency (MKL-2): inactive | Potency (UISO): inactive | Potency (C33A): inactive | Potency (CAOV3): inactive | Potency (CASKI): inactive

O[C@@H](c1cc(C(F)(F)F)nc2c(C(F)(F)F)cccc12)[C@H]1CCCCN1
Potency (MKL-1): 21.1 µM (active) | Potency (MKL-2): 2.99 µM (active) | Potency (UISO): 23.7 µM (active) | Potency (C33A): 28.2 µM (active) | Potency (CAOV3): 20 µM (active)

Oc1ccc(Cl)cc1Cc1cc(Cl)ccc1O
Potency (MCC-26): inactive | Potency (MKL-1): 23.7 µM (active) | Potency (MKL-2): 11.9 µM (active) | Potency (CASKI): inactive

CN1CCc2cccc3c2[C@H]1Cc1ccc(O)c(O)c1-3
Potency (MCC-26): inactive | Potency (MKL-1): 1.33 µM (active) | Potency (MKL-2): 0.841 µM (active) | Potency (WaGa): 11.9 µM (active) | Potency (CASKI): inactive
